# Source: PubChem BioAssay (NCATS)
# Results filed as inconclusive are left out. Where a call stands in place of a potency, no number is given. Unmarked numbers belong to inactive results. The source made the active and inactive calls. Calls follow the shape of the dose curve; as a rule, active = well fitted cell-killing curve with a large enough effect; inconclusive = small, poorly fitted or top-dose-only effect, or effect the other way; inactive = flat fitted curve, though single readings scatter.
# System: Hek293T
# Assay: Primary qHTS to identify gynecologic anti-cancer compounds using libraries of approved drugs and bioactive compounds (AID 1345084); also: nearly all actives have a fitted effect of over 55% in size
# Settings: Gynecologic cancer cell panel viability, ATPlite luminescence, 48 h, control line for the selectivity index; series mostly up to 57.5 µM
# Outline: (§1)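 48 h compound exposure at 37 C, 5% CO2; five-point qHTS. ATPlite luminescence readout of cell ATP.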
# Potency is read from the fitted curve at half-maximal effect.
Structure (SMILES),Potency,"activity change, negative = cytotoxicity"
CC(O)(C(=O)O)C1CCC2(C)C1CCC1(C)C2CCC2C3(C)CCC(O)C(C)(COC4OC(CO)C(O)C(O)C4O)C3CCC21C (stereo not given),10 µM (active),–
CC(=O)CC(=O)Nc1ccc(Cl)c(C(F)(F)F)c1,inactive,–
CCCOc1ccc(CCc2nc3cc(-c4c(C)noc4C)ccc3n2CCN2CCOCC2)cc1,inactive,–
CC(NC(=O)Cc1cc(F)cc(F)c1)C(=O)NC1C(=O)N(C)c2ccccc2-c2ccccc21 (stereo not given),inactive,–
N#Cc1ccc(COc2ccc(-c3cccc4nc(NC(=O)C5CC5)nn34)cc2)cn1,inactive,–
C=C(C)[C@@H]1CC=C(COC(=O)NC(=O)c2ncn3c(=O)n(C)nnc23)CC1,25.1 µM (active),–
CC1(C)CN(C(=O)c2ccc(-c3cccc4nc(NC(=O)C5CC5)nn34)cc2)C1,inactive,–
CCN(CC)C(=O)c1ccc(Nc2nc(OCC3CCCCC3)c3[nH]cnc3n2)cc1,inactive,–
C=C1C(=O)OC2/C=C(\C)CC/C=C(\C)CC(OC(C)=O)C12 (stereo not given),inactive,–
CCC(C)C(=O)OC1C(C)C2(O)C(C=C(CO)CC3(O)C(=O)C(C)=CC32)C2C(C)(C)C12OC(=O)C(C)C (stereo not given),inactive,–
CCC(C)(OC(C)=O)C(=O)O[C@H]1[C@H](OC(C)=O)[C@]2(CO)[C@H](O)[C@H](O)[C@]3(C)C(=CCC4[C@@]5(C)CC[C@H](O[C@@H]6O[C@H](C(=O)O)[C@@H](O)[C@H](O[C@@H]7OC[C@H](O)[C@H](O[C@@H]8OC[C@H](O)[C@H](O)[C@H]8O)[C@H]7O)[C@H]6O[C@@H]6O[C@H](CO)[C@@H](O)[C@H](O)[C@H]6O)C(C)(C)C5CC[C@]43C)[C@@H]2CC1(C)C (stereo not given in full),–,-17.4% [at 6.55 µM]
FC(F)(F)c1ccccc1-c1cc(C(F)(F)F)c2nc(C3=NOC4(CCCCC4)C3)[nH]c2c1,inactive,–
Cc1ccc(-c2c(C(=O)CCl)n(CCCO)c3ncnc(N)c23)cc1,inactive,–
CCn1c(=O)c(-c2ccc(-c3cncs3)cc2Cl)cc2cnc(Nc3ccc(N4CCN(C)CC4)cc3)nc21,inactive,–
CCNC(=O)C#Cc1ccc2c(C(=Nc3ccc(CN(C)C)cc3)c3ccccc3)c(O)[nH]c2c1,inactive,–
Cc1ccc(-c2ncccn2)c(C(=O)N2C[C@H](COc3ccc(F)cn3)CC[C@H]2C)c1,inactive,–
COc1cc2ncnc(Oc3ccc(CC(=O)Nc4cnn(C(C)C)c4)cc3)c2cc1OC,inactive,–
CC(C)(O)C1Cc2c(ccc(C(=O)CCc3ccccc3)c2O)O1 (stereo not given),11.2 µM (active),–
CC(CCC1(O)OC2CC3C4CC=C5CC(O[C@@H]6O[C@H](CO)[C@@H](O[C@@H]7O[C@@H](C)[C@H](O)[C@@H](O)[C@H]7O)[C@H](O)[C@H]6O[C@@H]6O[C@@H](C)[C@H](O)[C@@H](O)[C@H]6O)CCC5(C)C4CCC3(C)C2C1C)CO[C@@H]1O[C@H](CO)[C@@H](O)[C@H](O)[C@H]1O (stereo not given in full),–,4.44% [at 11.6 µM]
CC(C)NC(=O)N1CC[C@H](N=C2Nc3cc(F)ccc3N(CC(F)F)c3ccc(Cl)cc32)C1,–,1.3% [at 11.6 µM]
O=C(Nc1nnc(-c2ccc3c(c2)OCCO3)o1)C1CCCCC1,inactive,–
CC(C)(C)[C@H](NC(=O)c1ccc(N)c(Cl)c1)C(=O)N1CCC[C@H]1C(=O)N[C@H](C#N)CC(=O)O,inactive,–
C=C1CC[C@@H]2[C@](C)(CO)[C@H](O)CC[C@@]2(C)[C@@H]1CC(=O)C1=CCOC1=O,inactive,–
O=c1cc(N2CCOCC2)nc2c3ccccc3ccn12,inactive,–
CC(=O)O[C@H]1CC[C@]2(C)[C@H]3CC[C@]4(C)Oc5oc(C)cc(=O)c5C[C@H]4[C@]3(C)CC[C@H]2C1(C)C,inactive,–

# System: JEG-3
# Assay: as above
# Settings: Gynecologic cancer cell panel viability, ATPlite luminescence, 48 h; series mostly up to 57.5 µM
# Outline: as §1
Structure (SMILES),"activity change, negative = cytotoxicity",Potency
CC(=O)O[C@H]1CC(C)(C)CC2[C@]13CO[C@@]21CCC2[C@@]4(C)CC[C@H](O[C@@H]5OC[C@H](O[C@@H]6O[C@H](CO)[C@@H](O)[C@H](O)[C@H]6O[C@@H]6OC[C@@H](O)[C@H](O)[C@H]6O)[C@H](O)[C@H]5O[C@@H]5O[C@H](CO)[C@@H](O)[C@H](O)[C@H]5O)[C@@](C)(CO)C4CC[C@@]2(C)[C@]1(C)C[C@H]3O (stereo not given in full),-9.1% [at 11.6 µM],–
CC(=O)CC(=O)Nc1ccc(Cl)c(C(F)(F)F)c1,–,inactive
CCCOc1ccc(CCc2nc3cc(-c4c(C)noc4C)ccc3n2CCN2CCOCC2)cc1,–,inactive
CC(NC(=O)Cc1cc(F)cc(F)c1)C(=O)NC1C(=O)N(C)c2ccccc2-c2ccccc21 (stereo not given),–,inactive
N#Cc1ccc(COc2ccc(-c3cccc4nc(NC(=O)C5CC5)nn34)cc2)cn1,–,inactive
Nc1ncnc2c1c(-c1ccc(Oc3ccccc3)cc1)nn2[C@@H]1CCCNC1,–,inactive
C=C1C(=O)O[C@@H]2[C@H]3C(C)=CC(=O)C3=C(C)[C@@H](OC(=O)/C(C)=C\C)[C@H](O)[C@@H]12,–,inactive
CN(C)CCN(Cc1ccc(-c2ccc(CNCCc3ccccc3)cc2)cc1)C(=O)CCC1CCCC1,–,25.1 µM (active)
CC1(C)CN(C(=O)c2ccc(-c3cccc4nc(NC(=O)C5CC5)nn34)cc2)C1,–,inactive
CCN(CC)C(=O)c1ccc(Nc2nc(OCC3CCCCC3)c3[nH]cnc3n2)cc1,–,inactive
Oc1cccc(-c2c3nc(c(-c4cccc(O)c4)c4ccc([nH]4)c(-c4cccc(O)c4)c4nc(c(-c5cccc(O)c5)c5ccc2[nH]5)CC4)C=C3)c1,–,inactive
C=C1C(=O)OC2/C=C(\C)CC/C=C(\C)CC(OC(C)=O)C12 (stereo not given),–,inactive
CCC(C)C(=O)OC1C(C)C2(O)C(C=C(CO)CC3(O)C(=O)C(C)=CC32)C2C(C)(C)C12OC(=O)C(C)C (stereo not given),–,inactive
CCC(C)(OC(C)=O)C(=O)O[C@H]1[C@H](OC(C)=O)[C@]2(CO)[C@H](O)[C@H](O)[C@]3(C)C(=CCC4[C@@]5(C)CC[C@H](O[C@@H]6O[C@H](C(=O)O)[C@@H](O)[C@H](O[C@@H]7OC[C@H](O)[C@H](O[C@@H]8OC[C@H](O)[C@H](O)[C@H]8O)[C@H]7O)[C@H]6O[C@@H]6O[C@H](CO)[C@@H](O)[C@H](O)[C@H]6O)C(C)(C)C5CC[C@]43C)[C@@H]2CC1(C)C (stereo not given in full),-1.81% [at 6.55 µM],–
CCOC(=O)c1csc(Nc2ccc(Cl)cc2)n1,–,inactive
FC(F)(F)c1ccccc1-c1cc(C(F)(F)F)c2nc(C3=NOC4(CCCCC4)C3)[nH]c2c1,–,inactive
Cc1ccc(-c2c(C(=O)CCl)n(CCCO)c3ncnc(N)c23)cc1,–,inactive
CCn1c(=O)c(-c2ccc(-c3cncs3)cc2Cl)cc2cnc(Nc3ccc(N4CCN(C)CC4)cc3)nc21,–,inactive
O=C(Nc1cccc(C(F)(F)F)c1)Nc1ccc(Br)cc1-c1nn[nH]n1,–,inactive
CCNC(=O)C#Cc1ccc2c(C(=Nc3ccc(CN(C)C)cc3)c3ccccc3)c(O)[nH]c2c1,–,inactive
Cc1ccc(-c2ncccn2)c(C(=O)N2C[C@H](COc3ccc(F)cn3)CC[C@H]2C)c1,–,inactive
COc1cc2ncnc(Oc3ccc(CC(=O)Nc4cnn(C(C)C)c4)cc3)c2cc1OC,–,inactive
CC(C)(O)C1Cc2c(ccc(C(=O)CCc3ccccc3)c2O)O1 (stereo not given),–,inactive
CC(CCC1(O)OC2CC3C4CC=C5CC(O[C@@H]6O[C@H](CO)[C@@H](O[C@@H]7O[C@@H](C)[C@H](O)[C@@H](O)[C@H]7O)[C@H](O)[C@H]6O[C@@H]6O[C@@H](C)[C@H](O)[C@@H](O)[C@H]6O)CCC5(C)C4CCC3(C)C2C1C)CO[C@@H]1O[C@H](CO)[C@@H](O)[C@H](O)[C@H]1O (stereo not given in full),10.4% [at 11.6 µM],–
CC(C)NC(=O)N1CC[C@H](N=C2Nc3cc(F)ccc3N(CC(F)F)c3ccc(Cl)cc32)C1,13.8% [at 11.6 µM],–
O=C(Nc1nnc(-c2ccc3c(c2)OCCO3)o1)C1CCCCC1,–,inactive
CC(C)c1cccc(C(C)C)c1NC(=O)Nc1ccc(Sc2ccc([N+](=O)[O-])cc2)cc1,–,inactive
CC(C)(C)[C@H](NC(=O)c1ccc(N)c(Cl)c1)C(=O)N1CCC[C@H]1C(=O)N[C@H](C#N)CC(=O)O,–,inactive
O=c1cc(N2CCOCC2)nc2c3ccccc3ccn12,–,inactive
CC(=O)O[C@H]1CC[C@]2(C)[C@H]3CC[C@]4(C)Oc5oc(C)cc(=O)c5C[C@H]4[C@]3(C)CC[C@H]2C1(C)C,–,inactive
